Source: the supplement of paper PMC10849652
Of roughly 8,800 targets only a part is listed; those with a hit were picked by preference. About 0.5% of all pairs of compound and target were hits.

Key:
Experiment in all cases: log2 fold change, soluble protein after heating vs DMSO (PISA); higher = thermal stabilisation; K562 lysate, 10 uM; active = over 0.2 and 3.5 SD of the protein, either way, in both replicates (recomputed)
vemurafenib = compound: CCCS(=O)(=O)Nc1ccc(F)c(C(=O)c2c[nH]c3ncc(-c4ccc(Cl)cc4)cc23)c1F [vemurafenib]
Outline: (§1)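 A 30 min treatment with 10 μM compound was applied to crude K562 extract at 1 mg/mL protein in PBS pH 7.4 with 1 mM MgCl2. Heating for 3 min spanned 48°C-58°C, after which aliquots were pooled, adjusted to 0.5% NP-40 at 4°C and spun at 21,000xg for 90 min. TMTpro 16plex LC-MS/MS of the supernatant, with channel sums equalised, gave values recorded as log-two fold change in thermal stability against solvent controls, from duplicates.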

[1] = compound: CCCS(=O)(=O)Nc1ccc(F)c(C(=O)c2c[nH]c3ncc(Cl)cc23)c1F
Outline: as §1

barasertib = compound: CCN(CCCOc1ccc2c(Nc3cc(CC(=O)Nc4cccc(F)c4)[nH]n3)ncnc2c1)CCOP(=O)(O)O [barasertib]
Outline: as §1

[2] = compound: CC[C@@H]1C(=O)N(C)c2cnc(Nc3ccc(C(=O)NC4CCN(C)CC4)cc3OC)nc2N1C1CCCC1
Outline: as §1

volasertib = compound: CC[C@@H]1C(=O)N(C)c2cnc(Nc3ccc(C(=O)N[C@H]4CC[C@H](N5CCN(CC6CC6)CC5)CC4)cc3OC)nc2N1C(C)C [volasertib]
Outline: as §1

[3] = compound: CCn1c(C(=O)N(C2CC2)C2CC2)cc2c3c(ncn3C)c(Nc3cc(C)n(C)n3)nc21
Outline: as §1

[4] = compound: CCn1cc(-c2ccnc3[nH]c(-c4cccc(CN(C)C)c4)cc23)c(-c2ccc(NC(=O)N(C)C)cc2)n1
Outline: as §1

[5] = compound: CN1CCC(CNc2ccc3ncc(-c4cccc(OC(F)(F)F)c4)n3n2)CC1
Outline: as §1

saracatinib = compound: CN1CCN(CCOc2cc(OC3CCOCC3)c3c(Nc4c(Cl)ccc5c4OCO5)ncnc3c2)CC1 [saracatinib]
Outline: as §1

sotrastaurin = compound: CN1CCN(c2nc(C3=C(c4c[nH]c5ccccc45)C(=O)NC3=O)c3ccccc3n2)CC1 [sotrastaurin]
Outline: as §1

alvocidib = compound: CN1CC[C@H](c2c(O)cc(O)c3c(=O)cc(-c4ccccc4Cl)oc23)[C@H](O)C1 [alvocidib]
Outline: as §1

Tubastatin A = compound: CN1CCc2c(c3ccccc3n2Cc2ccc(C(=O)NO)cc2)C1 [Tubastatin A]
Outline: as §1

[6] = compound: CNC(=O)C1=CC=CC=C1NC2=NC(=NC=C2Cl)NC3=C(C=C(C=C3)N4CCOCC4)OC
Outline: as §1

defactinib = compound: CNC(=O)c1ccc(Nc2ncc(C(F)(F)F)c(NCc3nccnc3N(C)S(C)(=O)=O)n2)cc1 [defactinib]
Outline: as §1

[7] = compound: CNc1nc(-c2ccc3c(N)n[nH]c3c2)cc(N2C[C@@H](C(=O)NC3CCCCC3)CC[C@H]2C)n1
Outline: as §1

encorafenib = compound: COC(=O)N[C@@H](C)CNc1nccc(-c2cn(C(C)C)nc2-c2cc(Cl)cc(NS(C)(=O)=O)c2F)n1 [encorafenib]
Outline: as §1

[8] = compound: COC(=O)[C@H](CCSC)NC(=O)C1=C(C=C(C=C1)NC[C@H](CS)N)C2=CC=CC=C2
Outline: as §1

alisertib = compound: COc1cc(Nc2ncc3c(n2)-c2ccc(Cl)cc2C(c2c(F)cccc2OC)=NC3)ccc1C(=O)O [alisertib]
Outline: as §1

[9] = compound: COc1cc2nc(-c3cc(F)ccc3O)nc(N[C@@H]3CNC[C@H]3C(C)(C)O)c2cc1OC
Outline: as §1

gefitinib = compound: COc1cc2ncnc(Nc3ccc(F)c(Cl)c3)c2cc1OCCCN1CCOCC1 [gefitinib]
Outline: as §1

Measured: log2 fold change

ZMYM2 (UniProt Q9UBW7)
Chain of UniProt Q9UBW7 (Q9UBW7 whole entry, looked up): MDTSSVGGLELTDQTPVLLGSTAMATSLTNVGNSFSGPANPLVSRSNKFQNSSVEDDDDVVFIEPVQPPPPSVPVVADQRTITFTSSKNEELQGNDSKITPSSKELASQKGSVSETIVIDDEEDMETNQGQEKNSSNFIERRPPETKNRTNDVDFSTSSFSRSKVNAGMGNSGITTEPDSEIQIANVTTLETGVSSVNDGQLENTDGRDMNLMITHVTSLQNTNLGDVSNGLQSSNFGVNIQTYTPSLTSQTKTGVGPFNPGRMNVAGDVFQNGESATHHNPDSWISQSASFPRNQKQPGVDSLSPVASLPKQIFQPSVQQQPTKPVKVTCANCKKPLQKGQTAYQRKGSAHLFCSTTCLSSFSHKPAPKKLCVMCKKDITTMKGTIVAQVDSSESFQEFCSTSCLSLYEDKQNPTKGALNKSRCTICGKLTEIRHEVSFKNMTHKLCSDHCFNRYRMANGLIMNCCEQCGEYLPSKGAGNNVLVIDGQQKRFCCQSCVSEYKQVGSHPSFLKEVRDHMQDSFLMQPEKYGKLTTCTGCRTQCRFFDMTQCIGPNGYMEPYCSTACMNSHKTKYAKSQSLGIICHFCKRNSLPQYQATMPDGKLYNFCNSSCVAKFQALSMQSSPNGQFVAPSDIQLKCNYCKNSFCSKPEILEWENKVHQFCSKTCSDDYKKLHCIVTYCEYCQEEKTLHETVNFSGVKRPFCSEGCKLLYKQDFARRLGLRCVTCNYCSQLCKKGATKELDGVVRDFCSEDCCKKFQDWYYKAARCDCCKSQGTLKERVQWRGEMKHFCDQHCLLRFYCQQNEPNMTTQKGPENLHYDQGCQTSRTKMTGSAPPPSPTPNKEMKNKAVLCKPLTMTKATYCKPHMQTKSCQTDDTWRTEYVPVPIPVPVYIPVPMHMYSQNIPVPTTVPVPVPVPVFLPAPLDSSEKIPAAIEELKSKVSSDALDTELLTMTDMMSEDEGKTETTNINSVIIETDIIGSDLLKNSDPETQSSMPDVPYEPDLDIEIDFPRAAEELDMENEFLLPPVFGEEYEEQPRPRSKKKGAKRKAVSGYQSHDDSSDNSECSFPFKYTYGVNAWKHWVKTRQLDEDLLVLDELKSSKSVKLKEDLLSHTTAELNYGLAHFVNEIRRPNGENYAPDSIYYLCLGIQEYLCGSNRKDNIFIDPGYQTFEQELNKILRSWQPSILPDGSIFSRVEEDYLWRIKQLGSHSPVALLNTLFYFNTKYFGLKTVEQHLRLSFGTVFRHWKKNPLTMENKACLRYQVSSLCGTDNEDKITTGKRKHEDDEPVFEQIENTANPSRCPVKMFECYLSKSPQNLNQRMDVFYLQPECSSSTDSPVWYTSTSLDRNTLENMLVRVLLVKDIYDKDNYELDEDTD
inactive: vemurafenib 0.004 | [1] 0.101 | barasertib -0.016 | [2] -0.034 | volasertib -0.253 | [3] -0.119 | [4] 0.025 | [5] -0.196 | saracatinib 0.018 | sotrastaurin -0.008 | alvocidib 0.076 | Tubastatin A -0.155 | [6] 0.003 | defactinib 0.121 | [7] -0.021 | encorafenib -0.214 | [8] -0.018 | alisertib -0.077 | [9] 0.087 | gefitinib 0.06

VANGL1 (UniProt Q8TAA9)
Chain of UniProt Q8TAA9 (Q8TAA9 whole entry, looked up): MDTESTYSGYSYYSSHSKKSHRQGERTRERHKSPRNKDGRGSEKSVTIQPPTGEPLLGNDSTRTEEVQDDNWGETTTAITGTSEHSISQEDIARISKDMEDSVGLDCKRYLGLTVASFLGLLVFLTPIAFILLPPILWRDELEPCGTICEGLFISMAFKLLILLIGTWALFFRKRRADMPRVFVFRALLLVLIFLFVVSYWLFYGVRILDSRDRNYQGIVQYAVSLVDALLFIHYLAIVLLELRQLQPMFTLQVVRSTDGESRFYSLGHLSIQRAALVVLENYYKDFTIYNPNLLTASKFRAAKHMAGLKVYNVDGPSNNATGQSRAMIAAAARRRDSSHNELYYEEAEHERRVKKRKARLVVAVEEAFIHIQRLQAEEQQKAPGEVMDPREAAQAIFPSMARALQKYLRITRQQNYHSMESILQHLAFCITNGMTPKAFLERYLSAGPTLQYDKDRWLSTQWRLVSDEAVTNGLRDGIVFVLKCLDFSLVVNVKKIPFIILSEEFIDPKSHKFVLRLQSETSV
inactive: vemurafenib -0.075 | [1] 0.023 | barasertib 0.101 | [2] 0.004 | volasertib -0.009 | [3] 0.105 | [4] -0.088 | [5] 0.058 | saracatinib 0.044 | sotrastaurin 0.125 | alvocidib 0.005 | Tubastatin A 0.088 | [6] -0.054 | defactinib 0.078 | [7] 0.054 | encorafenib -0.011 | [8] -0.072 | alisertib -0.023 | [9] -0.071 | gefitinib 0.011

VPS33A (UniProt Q96AX1)
Chain of UniProt Q96AX1 (Q96AX1 whole entry, looked up): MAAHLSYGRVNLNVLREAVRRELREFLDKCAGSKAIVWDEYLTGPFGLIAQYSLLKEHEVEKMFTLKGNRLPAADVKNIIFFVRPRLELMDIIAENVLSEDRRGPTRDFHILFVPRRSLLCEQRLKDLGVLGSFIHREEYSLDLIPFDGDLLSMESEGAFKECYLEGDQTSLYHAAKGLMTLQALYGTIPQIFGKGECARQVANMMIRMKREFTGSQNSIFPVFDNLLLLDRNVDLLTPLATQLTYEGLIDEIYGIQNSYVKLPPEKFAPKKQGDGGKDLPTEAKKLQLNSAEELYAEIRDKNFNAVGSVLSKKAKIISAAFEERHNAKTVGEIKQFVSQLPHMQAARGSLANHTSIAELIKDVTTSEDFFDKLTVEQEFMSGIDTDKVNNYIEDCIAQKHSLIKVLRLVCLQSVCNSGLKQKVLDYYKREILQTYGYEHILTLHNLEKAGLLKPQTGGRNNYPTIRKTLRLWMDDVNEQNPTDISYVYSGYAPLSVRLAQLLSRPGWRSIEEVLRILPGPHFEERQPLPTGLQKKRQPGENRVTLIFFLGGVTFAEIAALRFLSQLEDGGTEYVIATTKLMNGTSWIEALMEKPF
inactive: vemurafenib -0.012 | [1] 0.022 | barasertib 0.037 | [2] 0.018 | volasertib -0.042 | [3] 0.018 | [4] -0.041 | [5] -0.033 | saracatinib -0.001 | sotrastaurin 0.03 | alvocidib -0.01 | Tubastatin A -0.077 | [6] 0.033 | defactinib 0.012 | [7] -0.011 | encorafenib 0.028 | [8] -0.044 | alisertib 0.021 | [9] -0.022 | gefitinib 0.027

XPOT (UniProt O43592)
inactive: vemurafenib -0.023 | [1] 0.014 | barasertib 0.011 | [2] -0.097 | volasertib -0.047 | [3] 0.036 | [4] -0.065 | [5] -0.001 | saracatinib -0.005 | sotrastaurin 0.002 | alvocidib 0.004 | Tubastatin A -0.133 | [6] -0.004 | defactinib 0.011 | [7] -0.042 | encorafenib 0.005 | [8] -0.094 | alisertib 0 | [9] 0.005 | gefitinib 0.01

UNC13D (UniProt Q70J99)
Chain of UniProt Q70J99 (Q70J99 whole entry, looked up): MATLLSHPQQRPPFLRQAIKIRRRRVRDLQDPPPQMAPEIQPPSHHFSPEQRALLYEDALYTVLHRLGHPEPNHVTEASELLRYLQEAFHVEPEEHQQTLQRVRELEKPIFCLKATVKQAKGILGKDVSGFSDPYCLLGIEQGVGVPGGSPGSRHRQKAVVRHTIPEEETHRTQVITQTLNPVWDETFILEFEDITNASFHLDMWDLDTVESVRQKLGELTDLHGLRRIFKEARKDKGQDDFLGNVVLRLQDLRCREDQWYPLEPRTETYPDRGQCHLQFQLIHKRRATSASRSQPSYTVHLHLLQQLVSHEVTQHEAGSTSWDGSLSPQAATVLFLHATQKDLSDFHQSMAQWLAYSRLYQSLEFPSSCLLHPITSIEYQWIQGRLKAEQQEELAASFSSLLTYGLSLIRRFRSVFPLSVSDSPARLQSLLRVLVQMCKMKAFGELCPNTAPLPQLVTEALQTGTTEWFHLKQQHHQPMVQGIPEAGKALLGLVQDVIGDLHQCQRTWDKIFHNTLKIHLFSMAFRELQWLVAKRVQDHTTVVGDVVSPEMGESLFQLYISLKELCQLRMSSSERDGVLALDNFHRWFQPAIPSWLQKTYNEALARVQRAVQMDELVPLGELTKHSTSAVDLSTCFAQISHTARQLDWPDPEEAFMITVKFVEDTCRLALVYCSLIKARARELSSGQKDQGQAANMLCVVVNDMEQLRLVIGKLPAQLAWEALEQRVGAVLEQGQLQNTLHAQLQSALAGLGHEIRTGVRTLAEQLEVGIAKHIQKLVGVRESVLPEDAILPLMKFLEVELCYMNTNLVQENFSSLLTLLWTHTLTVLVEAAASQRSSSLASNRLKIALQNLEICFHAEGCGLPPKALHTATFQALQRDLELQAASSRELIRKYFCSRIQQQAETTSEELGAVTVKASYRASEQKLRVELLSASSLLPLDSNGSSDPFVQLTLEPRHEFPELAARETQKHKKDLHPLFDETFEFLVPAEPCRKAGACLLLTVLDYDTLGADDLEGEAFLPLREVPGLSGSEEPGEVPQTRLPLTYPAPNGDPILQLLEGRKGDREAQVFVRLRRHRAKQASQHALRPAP
inactive: vemurafenib 0.039 | [1] 0.027 | barasertib 0.024 | [2] -0.073 | volasertib -0.083 | [3] 0.012 | [4] 0.026 | [5] -0.015 | saracatinib 0.05 | sotrastaurin -0.022 | alvocidib 0.015 | Tubastatin A -0.117 | [6] 0.014 | defactinib 0.026 | [7] -0.035 | encorafenib 0.059 | [8] 0.054 | alisertib -0.005 | [9] 0.001 | gefitinib -0.034

WAC (UniProt Q9BTA9)
Chain of UniProt Q9BTA9 (Q9BTA9 whole entry, looked up): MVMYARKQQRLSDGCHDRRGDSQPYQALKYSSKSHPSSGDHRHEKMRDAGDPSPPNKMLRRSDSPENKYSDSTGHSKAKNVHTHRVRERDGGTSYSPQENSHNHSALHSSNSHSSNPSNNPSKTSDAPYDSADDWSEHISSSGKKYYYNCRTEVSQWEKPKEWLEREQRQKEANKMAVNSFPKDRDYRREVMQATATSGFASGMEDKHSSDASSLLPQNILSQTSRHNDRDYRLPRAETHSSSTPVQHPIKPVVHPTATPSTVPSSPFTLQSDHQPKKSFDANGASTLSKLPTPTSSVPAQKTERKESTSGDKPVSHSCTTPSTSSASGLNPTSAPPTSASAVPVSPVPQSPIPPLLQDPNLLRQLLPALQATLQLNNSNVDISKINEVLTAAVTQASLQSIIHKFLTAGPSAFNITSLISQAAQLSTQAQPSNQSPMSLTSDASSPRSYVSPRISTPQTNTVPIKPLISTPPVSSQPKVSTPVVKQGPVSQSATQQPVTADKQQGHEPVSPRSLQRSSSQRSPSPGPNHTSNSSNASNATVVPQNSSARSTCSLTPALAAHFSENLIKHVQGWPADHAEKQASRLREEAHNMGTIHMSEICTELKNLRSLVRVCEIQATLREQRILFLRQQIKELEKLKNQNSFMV
inactive: vemurafenib 0.018 | [1] 0.051 | barasertib 0.077 | [2] 0 | volasertib -0.003 | [3] 0.051 | [4] 0.061 | [5] 0.024 | saracatinib 0.013 | sotrastaurin -0.002 | alvocidib -0.008 | Tubastatin A -0.035 | [6] 0.068 | defactinib 0.013 | [7] 0.007 | encorafenib -0.006 | [8] 0.118 | alisertib -0.019 | [9] -0.01 | gefitinib 0.009

ZZEF1 (UniProt O43149)
inactive: vemurafenib -0.013 | [1] 0.012 | barasertib 0.051 | [2] -0.015 | volasertib -0.028 | [3] -0.006 | [4] -0.116 | [5] 0.029 | saracatinib 0.036 | sotrastaurin 0.01 | alvocidib 0.005 | Tubastatin A -0.025 | [6] 0.017 | defactinib -0.022 | [7] 0.017 | encorafenib 0.022 | [8] 0.065 | alisertib -0.022 | [9] 0.007 | gefitinib 0.008
